Only some compounds are listed: those with a hit (about 9.2% of all), similar ones and a draw of the others.
SMN2 splice up = qHTS Assay for Enhancers of SMN2 Splice Variant Expression | AID 1458, 2008 | HEK293 SMN2-luciferase splicing reporter, luminescence, 30-36 h | 210,000 tested, 2.8% active | Potency, µM (doses to about 46.1 µM), inactives show at the highest dose activity change, positive = activation, most hits filed as activators; also: % of control where 0% means no effect; nearly all actives have a fitted effect of over 55% in size
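qHTS luciferase splicing reporter: luminescence rises when SMN2 exon 7 is included in transfected HEK293 cells. Compound exposure lasted 30-36 h at 37C, with 4.5 mM final sodium butyrate as control, followed by a ONE-Glo read.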
ELG1 DNA repair = qHTS screen for small molecules that inhibit ELG1-dependent DNA repair in human embryonic kidney (HEK293T) cells expressing luciferase-tagged ELG1; HEK293T ELG1-luciferase reporter, luminescence, 16 h; DNA damage induced by 5-fluorouridine; Potency, µM (doses to about 46.1 µM), for the others: top-dose activity change, negative = inhibition, hits mostly inhibitors; 330,000 tested, 2.3% active; AID 504467, 2011; also: % is scaled to controls: 0 for no effect and ±100 for the full control effect; nearly all actives have a fitted effect of over 55% in size
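Cells (2,000 per well) received 5-fluorouridine plus test compound or DMSO and were incubated 16 hr at 37 °C, 5% CO2. Luciferase activity was read by luminescence 30 min after ONE-Glo addition; signal suppression marked inhibition of damage-induced ELG1 function.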
ELG1 genotox = qHTS screen for small molecules that induce genotoxicity in human embryonic kidney (HEK293T) cells expressing luciferase-tagged ELG1. HEK293T ELG1-luciferase reporter, luminescence, 16 h. Potency, µM (titrated, usually from 46 µM), for the others: at the highest dose activity change, positive = activation, usual class: activators. 330,000 tested, 1.3% active. AID 504466, 2011; also: % of control where 0% means no effect; nearly all actives have a fitted effect of over 60% in size
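Reporter readout depends on ELG1 protein level, which increases with genetic stress. After 16 hr compound exposure at 37 °C, luciferase activity was quantified using ONE-Glo.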
NPC1 promoter act = qHTS Assay for NPC1 Promoter Activators | AID 485313, 2010 | 320,000 tested, 2.4% active | Huh7 NPC1 promoter luciferase reporter, 24 h | Potency, µM (doses to about 9.22 µM), for inactives: at the highest dose activation, usual class: activators; also: % of control where 0% means no effect; nearly all actives have a fitted effect of over 60% in size
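Quantitative HTS used a cell-based reporter: Huh7 cells stably bearing the NPC1 promoter upstream of luciferase were treated with compounds for 24 h, and promoter activation was read as luminescence.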
FLuc counter = qHTS profiling assay for firefly luciferase inhibitor/activator using purifed enzyme and Km concentrations of substrates (counterscreen for miR-21 project); Potency, µM (series often up to 57.5 µM), inactives show at the top dose activity change, negative = inhibition, usual class: inhibitors; purified FLuc, Km substrates, luminescence inhibition; AID 588342, 2011; 360,000 tested, 6.9% active;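 also: plate controls were vehicle for no effect and reference inhibitor for full effect; nearly all actives have a fitted effect of over 55% in size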
Target sequence (P08659 whole entry, looked up): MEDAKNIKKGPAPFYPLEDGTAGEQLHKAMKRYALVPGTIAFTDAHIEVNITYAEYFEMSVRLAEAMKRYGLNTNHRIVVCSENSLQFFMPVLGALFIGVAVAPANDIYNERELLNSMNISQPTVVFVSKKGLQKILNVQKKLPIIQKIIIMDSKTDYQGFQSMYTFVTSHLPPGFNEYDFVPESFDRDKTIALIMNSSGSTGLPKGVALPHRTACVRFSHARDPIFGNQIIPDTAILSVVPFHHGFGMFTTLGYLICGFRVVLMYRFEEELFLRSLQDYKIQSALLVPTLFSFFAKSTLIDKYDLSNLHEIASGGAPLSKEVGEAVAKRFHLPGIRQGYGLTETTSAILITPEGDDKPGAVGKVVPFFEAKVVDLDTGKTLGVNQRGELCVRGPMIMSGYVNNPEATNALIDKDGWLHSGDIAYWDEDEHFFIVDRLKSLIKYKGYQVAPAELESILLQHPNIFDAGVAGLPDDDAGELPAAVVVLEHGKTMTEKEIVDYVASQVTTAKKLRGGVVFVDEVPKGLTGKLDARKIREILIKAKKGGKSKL
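Biochemical qHTS of compounds, final roughly 60 µM downward over six points, against 10 nM purified firefly luciferase using Km concentrations of substrates (10 uM D-luciferin, 10 uM ATP) in Tris acetate pH 7.5 buffer; luminescence output.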
Rab9 prom act = qHTS Assay for Rab9 Promoter Activators; Huh7 Rab9 promoter-luciferase reporter, luminescence, 24 h; Potency, µM (top dose mostly 9.22 µM), for the others: top-dose activation, negative = inhibition, usual class: activators; 320,000 tested, 2.8% active; also: % of control where 0% means no effect; nearly all actives have a fitted effect of over 60% in size
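Quantitative HTS format; Huh7 Rab9-luciferase reporter cells (1500/well) receive compound 2 h post-plating, incubate 24 h at 37 °C, then get luciferase reagent for 10 min before luminescence reading.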
* hit, by the source's call; [ ] = dose if it differs, or a comment. Calls follow the shape of the dose curve; as a rule, active = well fitted curve in the direction sought with a large enough effect; inconclusive = small, poorly fitted or top-dose-only effect, or another doubt; inactive = no such curve, though single readings can be large; an effect the other way counts as inactive or inconclusive. Potency is read from the fitted curve at half-maximal effect.

What do the screens show for `Cc1ccc(C)o1`?
SMN2 splice up: 1.8%

How did COc1ccc(-c2nc3sc(CCNC(=O)C(=O)Nc4ccc(C)c(C)c4)c(C)n3n2)cc1 do in these assays?
FLuc counter: -5.1%

How did CCOC(=O)Cc1csc(NS(=O)(=O)c2ccc(SC)cc2)n1 do in these assays?
SMN2 splice up: -3.1%; ELG1 DNA repair: 15.0%; ELG1 genotox: -2.2%; NPC1 promoter act: -3.1%; FLuc counter: -16.2%; Rab9 prom act: -6.9%

Results for Cc1cccc(C(=O)Nc2ccc(-c3nc4cc(C(C)C)ccc4o3)cc2)c1 ?
SMN2 splice up: -3.0%; FLuc counter: inconclusive

Results for O=C(N/N=C/c1ccc[nH]1)c1ccc(O)cc1 ?
ELG1 DNA repair: inconclusive; ELG1 genotox: 12.1%; NPC1 promoter act: -22.1%; FLuc counter: inconclusive; Rab9 prom act: 10.7%

What do the screens show for `NS(=O)(=O)c1ccc(NC(=O)Nc2ccc(C(F)(F)F)cc2)cc1`?
ELG1 DNA repair: 0.0%; ELG1 genotox: 0.7%; NPC1 promoter act: -2.0%; FLuc counter: -3.6%; Rab9 prom act: -0.1%

Results for Nc1ccc2nc(-c3ccccc3)sc2c1 ?
SMN2 splice up: 0.501µM*; FLuc counter: 0.301µM*

Results for O=C(/C=C/c1c(F)cccc1Cl)Nc1cccnc1 ?
ELG1 DNA repair: inconclusive; ELG1 genotox: 2.31µM*; NPC1 promoter act: 1.58µM*; FLuc counter: 3.79µM*; Rab9 prom act: 3.98µM*

Results for Cc1cc(N/N=C/c2ccccc2)nc(N)n1 ?
ELG1 DNA repair: inconclusive; ELG1 genotox: inconclusive; NPC1 promoter act: 27.5%; FLuc counter: 16.9µM*; Rab9 prom act: 27.4%

How did CC1CCN(c2ccc(-c3cccc(NC(=O)C(F)(F)F)c3)nn2)CC1 do in these assays?
ELG1 DNA repair: inconclusive; ELG1 genotox: 0.13µM*; NPC1 promoter act: inconclusive; FLuc counter: 0.239µM*; Rab9 prom act: 0.316µM*

What do the screens show for `O=C(Nc1ccc2nc(C3CC3)n(Cc3ccccc3)c(=O)c2c1)C1CC1`?
ELG1 DNA repair: inconclusive; ELG1 genotox: inconclusive; NPC1 promoter act: 2.82µM*; FLuc counter: -9.2%; Rab9 prom act: 2.51µM*

How did Cc1ccc(CNC(=O)c2oc3ccc(S(=O)(=O)N4CCCC(C)C4)cc3c2C)cc1 (stereo unspecified) do in these assays?
SMN2 splice up: -29.9%; FLuc counter: 2.3%

Results for COc1cc(/C=N\NC(C)=O)ccc1OC/C=C/c1ccccc1 ?
ELG1 DNA repair: 16.4µM*; ELG1 genotox: -8.9%; NPC1 promoter act: 1.6%; FLuc counter: -6.9%; Rab9 prom act: 2.6%

What do the screens show for `O=C(OCc1ccccc1)c1ccc2c(c1)-c1ccccc1C2=O`?
SMN2 splice up: 12.6µM*; ELG1 DNA repair: inconclusive; ELG1 genotox: 10.3µM*; NPC1 promoter act: inconclusive; FLuc counter: inconclusive; Rab9 prom act: inconclusive

Results for c1coc(-c2nnc(-c3ccco3)nn2)c1 ?
ELG1 DNA repair: 8.9%; ELG1 genotox: 4.0%; NPC1 promoter act: inconclusive; FLuc counter: 16.9µM*; Rab9 prom act: inconclusive

Results for O=C(NC1=NCCS1)C1COc2ccccc2O1 (stereo unspecified) ?
ELG1 DNA repair: inconclusive; ELG1 genotox: inconclusive; NPC1 promoter act: 0.0251µM*; FLuc counter: 0.239µM*; Rab9 prom act: inconclusive

How did C/C(=N\NC(=O)c1ccc(CSc2nncn2C)cc1)c1ccc(Cl)cc1 do in these assays?
SMN2 splice up: 9.8%; ELG1 DNA repair: 0.3%; ELG1 genotox: 5.6%; NPC1 promoter act: 0.2%; FLuc counter: -11.7%; Rab9 prom act: -3.5%

How did CC(C)(C)NC(=O)COC(=O)c1c2c(nc3ccccc13)CCC2 do in these assays?
ELG1 DNA repair: inconclusive; ELG1 genotox: -19.0%; NPC1 promoter act: -8.0%; FLuc counter: -7.7%; Rab9 prom act: 2.7%

Results for COc1ccc(S(=O)(=O)N2CCC(C(=O)NC3CCCCC3)CC2)cc1C ?
ELG1 DNA repair: 3.2%; ELG1 genotox: 1.1%; NPC1 promoter act: -2.3%; FLuc counter: 0.5%; Rab9 prom act: -1.6%

Results for c1ccc(CSc2nc3ncncc3[nH]2)cc1 ?
ELG1 DNA repair: 11.3%; ELG1 genotox: 3.7%; NPC1 promoter act: 7.9%; FLuc counter: 16.9µM*; Rab9 prom act: 20.2%

What do the screens show for `COCn1c(-c2ccc(OC)c(OC)c2)nc2ccccc21`?
SMN2 splice up: 20.2%; ELG1 DNA repair: inconclusive; ELG1 genotox: inconclusive; NPC1 promoter act: inconclusive; FLuc counter: 10.7µM*; Rab9 prom act: 3.55µM*

What do the screens show for `O=C(CNc1cccc([N+](=O)[O-])c1)NC(=O)NC1CCCCC1`?
ELG1 DNA repair: -7.4%; ELG1 genotox: -2.6%

What do the screens show for `COc1ccc(C(=O)Nc2cccc(NC(=O)c3cccs3)c2)cc1`?
ELG1 DNA repair: 21.9%; ELG1 genotox: 0.3%; NPC1 promoter act: 18.0%; FLuc counter: 9.53µM*; Rab9 prom act: 18.6%

What do the screens show for `CC1CCN(c2nnc(N)s2)CC1`?
SMN2 splice up: 2.51µM*; ELG1 DNA repair: inconclusive; ELG1 genotox: inconclusive; NPC1 promoter act: 2.24µM*; FLuc counter: 4.26µM*; Rab9 prom act: 1.26µM*

Bioassay records from PubChem BioAssay.
